Compound activity (PubChem)
In the library only some 3.5% were active in any assay of this set; here they are far more common.
TEAD-YAP inh: TEAD-YAP interaction inhibition; AID 1259422; 640,000 tested, 1.4% active; HEK-TIYL cells, TEAD-Gal4/YAP UAS-luciferase luminescence; inhibition, % at 9.12 µM; in the data active = inhibition above about 32%;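 also: 0% = median of test compound wells and 100% = reference inhibitor wells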
FBW7 activator: human FBW7 E3 ligase activation, primary screen; AlphaScreen FBW7–phospho-cyclin E peptide binding, activator screen; normalized activity (activation), % at 26.1 µM; 650,000 tested, 0.13% active; Q969H0; AID 1259310; in the data active = normalized activity above about 1.9%;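 also: purified mutant Fbw7 with reduced substrate affinity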
MITF inh: blocks human microphthalmia-associated transcription factor | 650,000 tested, 0.91% active | AlphaScreen MITF homodimerization, bead proximity signal | O75030 | AID 1259374 | inhibition, % at 2.6 µM; in the data active = inhibition above about 50%;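 also: 0% = vehicle wells with protein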
Target sequence (O75030 whole entry, looked up): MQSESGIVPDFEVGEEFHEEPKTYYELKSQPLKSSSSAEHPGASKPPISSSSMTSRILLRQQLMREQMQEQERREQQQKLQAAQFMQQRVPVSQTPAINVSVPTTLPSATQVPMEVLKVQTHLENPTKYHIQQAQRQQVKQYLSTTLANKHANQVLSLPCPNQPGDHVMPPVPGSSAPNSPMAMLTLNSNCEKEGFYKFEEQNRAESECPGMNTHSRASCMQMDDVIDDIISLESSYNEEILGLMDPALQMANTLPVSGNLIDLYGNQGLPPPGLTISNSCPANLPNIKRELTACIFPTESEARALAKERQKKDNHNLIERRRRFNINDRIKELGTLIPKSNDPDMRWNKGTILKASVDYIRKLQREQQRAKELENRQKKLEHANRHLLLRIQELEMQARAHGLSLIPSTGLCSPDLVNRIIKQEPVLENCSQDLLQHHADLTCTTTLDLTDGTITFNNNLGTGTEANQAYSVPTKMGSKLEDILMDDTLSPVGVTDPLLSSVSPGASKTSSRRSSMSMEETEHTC
GPR151 activ: activates the human receptor GPR151; Q8TDV0; PathHunter beta-arrestin GPR151 cells, luminescence; activation, % at 11.2 µM; 650,000 tested, 1% active; AID 1508602; in the data active = activation above about 4.9%;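 also: 0% = median of compound wells and 100% = cells with positive control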
Numbers without * were called inactive.

SMILES | TEAD-YAP inh | FBW7 activator | MITF inh | GPR151 activ
CC1=C(c2ccc(C)cc2)S(=O)(=O)N(CC(=O)N2CCN(c3ccccn3)CC2)C1=O | 0 | 0 | -9 | 2
Cc1ccc(C(=O)NCCOc2ccccc2)cc1 | 73* | 0 | 3 | -6
Oc1c(CN2CCCCC2)ccc2cccnc12 | 46* | 0 | 105* | -2
O=C(Nc1nc(-c2c[nH]c3ccccc23)cs1)C1CCCC1 | -56 | 0 | -1 | -1
Fc1cc(-c2ccnc(Nc3ccc(-n4ccnn4)cc3)n2)cc(N2CCOCC2)c1 | 20 | 0 | -3 | 1
O=C(Nc1nc2ccccc2s1)c1cccc(Cl)c1Cl | -82 | 0 | 0 | -1
N#C/C(=C\c1ccc(OCC(=O)NCC2CCCO2)cc1)C(=O)NCc1ccccc1 (stereo unspecified) | 7 | 0 | -22 | 1
O=C(Cc1csc(N2CCOCC2)n1)NNC(=S)Nc1ccc(Cl)cc1Cl | -3 | 0 | 17 | -1
O=C(N/N=C/c1c[nH]c2ccccc12)c1cc(-c2ccncc2)nc2ccccc12 | 35* | 0 | 6 | -2
CCOC(=O)CSc1nc2c(sc(=S)n2-c2ccc(Cl)c(C)c2)c(=O)n1-c1ccccc1OC | -9 | 2.1* | 25 | 1
N[C@H](CCc1ccccc1)c1nc2ccc(-c3cn[nH]c3)cc2c(=O)[nH]1 | -4 | -1 | 17 | 1
Cc1ccc(CC2(CCC(=O)N3CCN(Cc4cccnc4)CC3)CCC(=O)N2)cc1 (stereo unspecified) | 9 | 0 | -3 | 0
COc1cccc(/C(C)=N/NC(=O)c2cc(-c3cccnc3)nc3ccccc23)c1 | 10 | 0 | 7 | -1
O=C(CCC1CCCCC1)Nc1ccc(C(=O)O)cc1 | -2 | 0 | 19 | -1
CCOc1ccc(N(C(C)C(=O)Nc2cc(Cl)ccc2OC)S(C)(=O)=O)cc1 (stereo unspecified) | 32* | 0 | 4 | 1
Cn1c2c(c(=O)n(C)c1=O)C(c1ccc(F)cc1)C1=C(CC(C)(C)CC1=O)N2 (stereo unspecified) | 10 | 0 | 3 | 0
CCC[C@@H]1NC(=O)[C@@H]2C[C@H](NC(=O)c3ccc(-c4ccccc4)cc3)CN2C1=O | 7 | 0 | -2 | 4
CC(=O)Nc1cc(-c2nc3ccccc3s2)ccc1C | -34 | 0 | -4 | 0
CC(C)(C)CN1CCN(Cc2nc(-c3ccc(F)cc3)cs2)CC1CCO (stereo unspecified) | 44* | 0 | 0 | -2
CCOc1ccccc1N1C(=O)c2ccc(S(=O)(=O)c3ccc4c(c3)C(=O)N(c3ccccc3OCC)C4=O)cc2C1=O | -9 | 0 | -14 | 0
COC(=O)c1c(NC(=O)c2ccc(S(=O)(=O)N3CCCC(C)C3)cc2)sc2c1CCN(C(C)C)C2 (stereo unspecified) | 0 | 0 | -15 | 1
CCN(Cc1ccncc1)C1CCN(c2ccc(CC(=O)NCc3ccccc3)cc2)CC1 | 41* | 0 | 15 | -1
COCCCNC(=O)NC(=O)COC(=O)c1[nH]c(C)c(C(C)=O)c1C | 8 | 0 | 6 | 1
CCN1CCN(C(c2cccnc2)c2ccc3cccnc3c2O)CC1 (stereo unspecified) | 15 | 0 | 68* | -1
COc1ccc(Cl)cc1C(=O)N1CCN(c2ccccc2OC)CC1 | 54* | 0 | 6 | -1
SMILES | TEAD-YAP inh | FBW7 activator | MITF inh | GPR151 activ
O=C(N/N=C/c1cccc(Cl)c1)c1cccs1 | -53 | 0 | 12 | -2
O=C(Nc1ccc(F)cc1)N[C@H]1C[C@H]2C(=O)N[C@H](Cc3ccccc3)C(=O)N2C1 | -2 | 0 | 3 | 0
Cc1cc(Nc2ccc(Cl)cc2)nc(N)n1 | -59 | 0 | 0 | -1
COc1ccc(CC(=O)Nc2cc(NC(=O)c3cccs3)ccc2C)cc1OC | 32* | 0 | 17 | -1
O=C(O)c1ccc(N/N=C/C2=C(N3CCOCC3)C(=C\c3ccccc3)/CC2)cc1 | -21 | 0 | 62* | 0
Cc1ncn(-c2ccc(Nc3ncc4cccc(-c5cccc(N6CCOCC6)c5)c4n3)cc2)n1 | 39* | 0 | 16 | 0
Cn1cc(/C=C(/C#N)C(=O)NC2CCCCC2)c2ccccc21 | -19 | 1 | 1 | 1
CCCn1cc(NC(=O)c2cc(-c3ccccc3OCc3ccccc3)no2)cn1 | 43* | 0 | 13 | 2
NC(=O)C1CCN(S(=O)(=O)c2ccc3[nH]cc(C(=O)N4CCc5ccccc54)c(=O)c3c2)CC1 | 6 | 0 | -4 | 0
Cc1ccc(S(=O)(=O)N(C)c2ccc(C(=O)N3C(C)CCCC3C)cc2)cc1 (stereo unspecified) | 48* | 1 | 11 | 5
O=C(CNCc1ccccc1)Nc1ccc(C(=O)N2CCCC2)cc1 | 44* | 0 | 7 | -6
CCOCCCNC(=O)C(C)n1c2ccccc2c2nc(=O)cc(C)n21 (stereo unspecified) | 9 | 1 | 8 | 2
c1cnc(Nc2nc(NC3CC3)c3ncn(-c4ccsc4)c3n2)cn1 | 34* | 0 | 11 | 1
O=C(c1cc2n(n1)C(C(F)(F)F)CC(c1ccc(Cl)cc1)N2)N1CCN(c2cccc(Cl)c2)CC1 (stereo unspecified) | -8 | 0 | -22 | 1
